From PubChem BioAssay (EPA / NIEHS)
Results filed as inconclusive are left out. The source made the active and inactive calls. The calls were made as follows, unless noted: active = hit-call score of the fitted dose curve at least 0.9, where 1 is the maximum; inactive = score below 0.9.

Experiments:
[1] = read-out: sulfotransferase 2A1 (SULT2A1), SULT2A1 (gene 6822); assay: LTEA_HepaRG_SULT2A1: Life Technologies and Expression Analysis (LTEA) Assay for sulfotransferase 2A1 (SULT2A1) using HepaRG (AID 2283531); conditions: mRNA level, 48 h; actives raise or lower the signal
How it was run: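 Gene-expression endpoint in a human liver cell line: SULT2A1 mRNA change after 48 h chemical treatment, curves fitted in both directions relative to 0.5% DMSO vehicle. Concentrations spanned eight half-log steps from 100 uM.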

[2] = read-out: Transforming Growth Factor (TGFA), TGFA (gene 7039); assay: LTEA_HepaRG_TGFA: Life Technologies and Expression Analysis (LTEA) Assay for Transforming Growth Factor (TGFA) using HepaRG (AID 2283532); conditions: mRNA level, 48 h; actives raise or lower the signal
How it was run: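 TGFA transcript quantified by qRT-PCR (Fluidigm arrays) against three housekeeping genes, after 48 hours chemical treatment of HepaRG cells. Top concentration 100 uM with half-log dilutions, 8 points, duplicates, 0.5% DMSO.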

TIMP1, TIMP1 (gene 7076) = assay: LTEA_HepaRG_TIMP1: Life Technologies and Expression Analysis (LTEA) Assay for TIMP1 using HepaRG (AID 2283534); conditions: mRNA level, 48 h; actives raise or lower the signal;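 also: TaqMan qRT-PCR signal normalized to ACTB GAPDH and POLR2A housekeeping genes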
How it was run: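 TIMP1 induction or repression in HepaRG cells after 48 h chemical exposure (eight concentrations, highest 100 uM), assessed by normalized qRT-PCR with bidirectional fitting to DMSO controls.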

[3] = read-out: Tumor necrosis factor receptor 1 (TNFRSF1A), TNFRSF1A (gene 7132); assay: LTEA_HepaRG_TNFRSF1A: Life Technologies and Expression Analysis (LTEA) Assay for Tumor necrosis factor receptor 1 (TNFRSF1A) using HepaRG (AID 2283535); conditions: mRNA level, 48 h; actives raise or lower the signal
How it was run: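 Assay uses 48 h chemical treatment of differentiated HepaRG monolayers, tested in duplicate at eight concentrations from 100 uM downward in 0.5% DMSO. mRNA is normalized to ACTB, GAPDH and POLR2A, with induction or suppression fitted relative to vehicle.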

[4] = read-out: Thyroid Hormone Responsive (THRSP), THRSP (gene 7069); assay: LTEA_HepaRG_THRSP: Life Technologies and Expression Analysis (LTEA) Assay for Thyroid Hormone Responsive (THRSP) using HepaRG (AID 2283536); conditions: mRNA level, 48 h; actives raise or lower the signal
How it was run: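 THRSP transcript quantified by Fluidigm qRT-PCR against three housekeeping genes after 48 h chemical exposure of HepaRG cells in serum-free induction medium; eight-point half-log series, top 100 uM, 0.5% DMSO vehicle, duplicate wells.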

[5] = read-out: Cellular tumor antigen p53 (Homo sapiens) (UniProt P04637); assay: LTEA_HepaRG_TP53: Life Technologies and Expression Analysis (LTEA) Assay for Tumor Protein P53 (TP53) using HepaRG (AID 2283537); conditions: mRNA level, 48 h; actives raise or lower the signal
How it was run: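 HepaRG, 48 h exposure, top 100 uM, half-log 8-point, 0.5% DMSO vehicle, duplicates. Read: TP53 mRNA by TaqMan qRT-PCR, normalised to ACTB/GAPDH/POLR2A; bidirectional fit vs DMSO.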

[6] = read-out: UDP glucuronosyltransferase (UGT1A1), UGT1A1 (gene 54658); assay: LTEA_HepaRG_UGT1A1: Life Technologies and Expression Analysis (LTEA) Assay for UDP glucuronosyltransferase (UGT1A1) using HepaRG (AID 2283538); conditions: mRNA level, 48 h; actives raise or lower the signal
How it was run: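 mRNA induction or loss of UGT1A1, by TaqMan qRT-PCR, in duplicate HepaRG wells after 48 h exposure to half-log dilutions topping at 100 uM; DMSO (0.5%) served as baseline.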

[7] = read-out: UDP glucuronosyltransferase (UGT1A6), UGT1A6 (gene 54578); assay: LTEA_HepaRG_UGT1A6: Life Technologies and Expression Analysis (LTEA) Assay for UDP glucuronosyltransferase (UGT1A6) using HepaRG (AID 2283539); conditions: mRNA level, 48 h; actives raise or lower the signal
How it was run: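 Measures mRNA change in HepaRG hepatic cells exposed 48 h to chemicals (eight-point, maximum 100 uM, 0.5% DMSO vehicle) in serum-free induction medium. Expression normalized to endogenous controls; DMSO served as negative control and baseline.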

[8] = read-out: X-box binding protein 1 (XBP1), XBP1 (gene 7494); assay: LTEA_HepaRG_XBP1: Life Technologies and Expression Analysis (LTEA) Assay for X-box binding protein 1 (XBP1) using HepaRG (AID 2283540); conditions: mRNA level, 48 h; actives raise or lower the signal
How it was run: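 Eight concentrations (half-log, highest 100 uM, 0.5% DMSO) tested in duplicate on HepaRG cells over 48 h in serum-free induction medium; qRT-PCR of XBP1 normalised to ACTB, GAPDH, POLR2A.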

[9] = biological target: Cellular tumor antigen p53 (Homo sapiens) (UniProt P04637); assay: TOX21_p53_BLA_p3_ratio: Tox21 HCT-116 p53 Agonism Beta-lactamase Assay, Ratio, Phase 3 (AID 2283596; active = hit-call score of the fitted dose curve at least 0.9, where 1 is the maximum)
How it was run: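 Cells were seeded at 4000/well, rested 5 h at 37C, then dosed with DMSO compound solutions (217-fold dilution) for 16 h. CCF4-AM substrate was loaded for 2 h at room temperature, and the 460/530 nm emission ratio was fitted for gain of signal versus DMSO.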

[10] = TOX21_p53_BLA_p4_viability: Viability Assessment in the Tox21 HCT-116 p53 Agonism Beta-lactamase Assay, Phase 4 (AID 2283597; active = hit-call score of the fitted dose curve at least 0.9, where 1 is the maximum;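 also: hits lower the luminescence signal meaning cytotoxicity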)
How it was run: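 In this multiplexed secondary endpoint, HCT116 cells (4000 per well, compound at 5 h, 16 h treatment) received CellTiter-Glo after the beta-lactamase read. Luminescence after 30 min RT reflects ATP, and falling signal marks cytotoxicity.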

[11] = biological target: Cellular tumor antigen p53 (Homo sapiens) (UniProt P04637); assay: TOX21_p53_BLA_p5_ratio: Tox21 HCT-116 p53 Agonism Beta-lactamase Assay, Ratio, Phase 5 (AID 2283599; active = hit-call score of the fitted dose curve at least 0.9, where 1 is the maximum)
How it was run: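 Beta-lactamase reporter ratio (blue 460 nm over green 530 nm, 405 nm excitation) after 2 h CCF4-AM loading, in HCT-116 cells exposed 16 h at 37 C to compounds pinned at 217-fold dilution. Increases relative to DMSO baseline scored.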

[12] = TOX21_p53_BLA_p5_viability: Viability Assessment in the Tox21 HCT-116 p53 Agonism Beta-lactamase Assay, Phase 5 (AID 2283600; active = hit-call score of the fitted dose curve at least 0.9, where 1 is the maximum)
How it was run: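 Here cell health was gauged by ATP levels in wells holding 4000 cells, each treated 16 h with DMSO-delivered compounds at 217-fold dilution; reduced luminescence marked toxicity.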

[13] = biological target: Cellular tumor antigen p53 (Homo sapiens) (UniProt P04637); assay: TOX21_p53_BLA_p4_ratio: Tox21 HCT-116 p53 Agonism Beta-lactamase Assay, Ratio, Phase 4 (AID 2283601; active = hit-call score of the fitted dose curve at least 0.9, where 1 is the maximum)
How it was run: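 Signal is the blue/green (460nm/530nm) ratio of cleaved versus uncleaved CCF4-AM substrate, read after 2 h substrate loading. Cells were HCT116 carrying the p53-responsive beta-lactamase reporter, dosed 16 h at 37C, 5% CO2; CellTiter-Glo measured in parallel.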

[14] = ATG_XTT_Cytotoxicity: Cytotoxicity Assessment in the Attagene TRANS-FACTORIAL HepG2 Assay (AID 2283584; active = hit-call score of the fitted dose curve at least 0.9, where 1 is the maximum)
How it was run: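 24 h chemical exposure of reporter-transfected HepG2; XTT signal loss vs DMSO indicates cytotoxicity.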

[15] = biological target: Cellular tumor antigen p53 (Homo sapiens) (UniProt P04637); assay: TOX21_p53_BLA_p2_ratio: Tox21 HCT-116 p53 Agonism Beta-lactamase Assay, Ratio, Phase 2 (AID 2283592; active = hit-call score of the fitted dose curve at least 0.9, where 1 is the maximum)
How it was run: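 DMSO-normalized, positive-direction endpoint derived from the 460 nm/530 nm FRET ratio in HCT116 p53 beta-lactamase reporter cells exposed 16 h at 37C and loaded with CCF4-AM for 2 h.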

[16] = TOX21_p53_BLA_p3_viability: Viability Assessment in the Tox21 HCT-116 p53 Agonism Beta-lactamase Assay, Phase 3 (AID 2283593; active = hit-call score of the fitted dose curve at least 0.9, where 1 is the maximum;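 also: cells exposed to compound for 16 h before reading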)
How it was run: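 Cellular ATP was quantified by CellTiter-Glo luminescence, read after 30 min at room temperature. Beforehand, HCT116 cells (4000/well) received compound 5 h post-seeding, 217-fold diluted from DMSO, then incubated 16 h at 37C.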

[17] = LTEA_HepaRG_LDH_cytotoxicity: Cytotoxicity Assessment in the Life Technologies and Expression Analysis (LTEA) Assay (AID 2283563; active = hit-call score of the fitted dose curve at least 0.9, where 1 is the maximum)
How it was run: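 Spent-medium LDH after 48 h chemical exposure of HepaRG cells in serum-free induction medium; eight concentrations, half-log dilutions from 100 uM, duplicate wells, fitted upward relative to 0.5% DMSO.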

[18] = TOX21_p53_BLA_p2_viability: Viability Assessment in the Tox21 HCT-116 p53 Agonism Beta-lactamase Assay, Phase 2 (AID 2283591; active = hit-call score of the fitted dose curve at least 0.9, where 1 is the maximum;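 also: compound exposure lasted 16 h at 37 °C; actives lower the ATP signal meaning cytotoxicity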)
How it was run: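 Cytotoxicity readout: CellTiter-Glo ATP luminescence, 30 min at room temperature, after the beta-lactamase read. Cells were HCT116 exposed 16 h at 37C to compounds pin-transferred at 217-fold dilution from DMSO stocks.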

Measured: outcome

Cellular tumor antigen p53 (Homo sapiens), sequence (P04637 whole entry, looked up): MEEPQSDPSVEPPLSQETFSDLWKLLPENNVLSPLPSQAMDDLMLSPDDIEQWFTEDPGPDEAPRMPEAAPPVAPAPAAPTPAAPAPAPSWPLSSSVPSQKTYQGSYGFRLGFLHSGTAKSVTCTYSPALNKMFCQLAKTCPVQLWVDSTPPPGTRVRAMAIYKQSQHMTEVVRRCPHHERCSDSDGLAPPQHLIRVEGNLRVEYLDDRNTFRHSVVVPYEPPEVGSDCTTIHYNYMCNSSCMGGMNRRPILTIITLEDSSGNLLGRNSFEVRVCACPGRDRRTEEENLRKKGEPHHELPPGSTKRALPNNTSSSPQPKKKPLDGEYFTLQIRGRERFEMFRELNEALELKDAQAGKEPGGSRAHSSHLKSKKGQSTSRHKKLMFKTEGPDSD

ClC(Cl)(Cl)c1ccccc1
not listed: [14] | [15] | [16] | [17] | [18]
inactive: all other assays above

CCCCN(CCCC)N=O
not listed: [17] | [18]
inactive: all other assays above

c1ccc(OP(Oc2ccccc2)Oc2ccccc2)cc1
not listed: [12] | [13] | [16] | [18]
inactive: all other assays above

CC(Cc1ccc(OCC(=O)O)cc1)NCC(O)c1csc(C(F)(F)F)n1 (stereo unspecified)
not listed: [10] | [12] | [14] | [16] | [17] | [18]
inactive: all other assays above

O=[N+]([O-])c1ccccc1
not listed: [14] | [17]
inactive: all other assays above

O=C(O)C1C(C(=O)O)C2(Cl)C(Cl)=C(Cl)C1(Cl)C2(Cl)Cl (stereo unspecified)
not listed: [10] | [16] | [17] | [18]
inactive: all other assays above
